Consider 22 molecules from publication PMC6664820, “Novel natural and synthetic inhibitors of solute carriers SGLT1 and SGLT2” (Pharmacology Research & Perspectives, 2019).

Structures are written as SMILES. The whole screen tested about 1,900 compounds, of which about 40 (2%) showed an effect of 50% or more. The full list was thinned out, with strong results kept by preference.

In the assay the target is human SGLT1 (hSGLT1) (human, UniProt P13866). Nature of the assay: primary screen, percent of control activity; higher = less effect of the substance. The note with it: 50 µM. Also on record: single well. The method, boiled down: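 Single-point screen at 50 µmol/L in CHO-hSGLT1 cells, with 160 µmol/L 1-NBD-glucose in glucose-free DMEM for 90 min at 37°C. Fluorescence from isopropanol extracts was calibrated, and CHO wild-type uptake was subtracted. Data are percent of uptake without compound.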
Chain of human SGLT1 (hSGLT1) (P13866 whole entry, looked up): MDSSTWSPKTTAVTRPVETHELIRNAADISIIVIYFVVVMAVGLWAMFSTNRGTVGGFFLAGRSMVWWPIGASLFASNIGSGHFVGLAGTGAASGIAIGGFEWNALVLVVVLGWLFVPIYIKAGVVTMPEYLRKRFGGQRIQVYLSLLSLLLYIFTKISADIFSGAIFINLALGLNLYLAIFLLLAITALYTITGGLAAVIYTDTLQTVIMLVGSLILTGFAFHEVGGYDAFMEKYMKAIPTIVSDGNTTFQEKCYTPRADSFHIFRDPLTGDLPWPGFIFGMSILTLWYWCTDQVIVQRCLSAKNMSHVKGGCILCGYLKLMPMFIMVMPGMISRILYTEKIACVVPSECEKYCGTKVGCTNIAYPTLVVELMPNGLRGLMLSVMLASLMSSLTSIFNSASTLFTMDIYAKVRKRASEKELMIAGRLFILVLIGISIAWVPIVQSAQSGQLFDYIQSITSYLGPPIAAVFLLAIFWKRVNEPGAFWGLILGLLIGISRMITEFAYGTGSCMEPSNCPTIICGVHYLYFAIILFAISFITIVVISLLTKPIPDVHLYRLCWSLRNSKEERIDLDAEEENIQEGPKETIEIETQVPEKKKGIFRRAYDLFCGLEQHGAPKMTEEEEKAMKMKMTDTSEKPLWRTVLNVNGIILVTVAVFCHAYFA
Regarding `CO/N=C1\CN(c2nc3c(cc2F)c(=O)c(C(=O)O)cn3C2CC2)CC1CN.CS(=O)(=O)O` (stereo not shown), the “NORMALIZED SGLT1 ACTIVITY (%)” value is reported as 157%.
To `COc1ccc2cc([C@H](C)CO)ccc2c1` belongs 111%; to `Cc1cc(O)c2c(c1O)C(=O)c1c(O)cc(C)c(O)c1C2=O`, 127%.
For `CC(COc1ccccc1)N(CCCl)Cc1ccccc1.Cl` (stereo not shown) the value was 35%; for `N.N.[Cl][Pt][Cl]`, 90%.
To `COC(=O)[C@H]1[C@H]2C[C@H]3c4[nH]c5ccccc5c4CCN3C[C@H]2CC[C@@H]1O.Cl` belongs 110%; to `CC(C)=CCCC1(C)C=Cc2c(O)c3c(c(CC=C(C)C)c2O1)OC12C(=CC4CC1C(C)(C)OC2(C/C=C(/C)C(=O)O)C4O)C3=O` (stereo not shown), 174%.
`COc1cc(/C=C/C(=O)O)ccc1O`: the “NORMALIZED SGLT1 ACTIVITY (%)” value amounted to 147%.
For `O=C(O)c1cccnc1C(=O)O` the value was 124%; for `C[C@H](COc1ccccc1)N[C@H](C)[C@H](O)c1ccc(O)cc1.Cl`, 119%.
Turning to `CCS(=O)(=O)CCn1c([N+](=O)[O-])cnc1C`, the “NORMALIZED SGLT1 ACTIVITY (%)” value was found to be 123%.
As for `CCCCCCCCCCCCC[N+](C)(C)Cc1ccccc1.[Cl-]`, the “NORMALIZED SGLT1 ACTIVITY (%)” value turned out to be 40%.
To `Cc1cc(O)c2c(c1)C(=O)c1cc(O)cc(O)c1C2=O` belongs 118%; to `CN1CCN(CCCN2c3ccccc3Sc3ccc(C(F)(F)F)cc32)CC1.Cl.Cl`, 61%.
As for `CC(CN(C)C)CN1c2ccccc2CCc2ccccc21.O=C(O)/C=C\C(=O)O` (stereo not shown), the “NORMALIZED SGLT1 ACTIVITY (%)” value came out at 51%.
To `Cl.Clc1ccc(C(OCCN2CCCCC2)c2ccccc2)cc1` (stereo not shown) belongs 37%; to `O=C([O-])CF.[Na+]`, 96%.
For `Clc1ccc(C(c2ccc(Cl)cc2)C(Cl)(Cl)Cl)cc1` the value was 86%; for `CN[C@@H](C)[C@@H](O)c1ccccc1.Cl`, 120%.
Take `CN(C)C(=O)Oc1ccc[n+](C)c1.[Br-]`: the “NORMALIZED SGLT1 ACTIVITY (%)” value amounted to 105%.
For the molecule `CC(=O)O[C@@H]1C[C@@]2(C)[C@H](c3ccoc3)C[C@H]3O[C@]32[C@]2(C)C(=O)C(O)=C3C(C)(C)C(=O)C=C[C@]3(C)C12` (stereo partly shown), the “NORMALIZED SGLT1 ACTIVITY (%)” value worked out at 104%.
For `CC(CCC(=O)O)[C@H]1CCC2C3C(C[C@H](O)[C@@]21C)[C@@]1(C)CC[C@@H](O)C[C@H]1C[C@H]3O` (stereo partly shown) the value was 89%.
